HEK cytotox = cytotoxic compounds in HEK 293 cells | HEK 293 viability, ATP luminescence (CellTiter-Glo), 48-72 h | Potency, µM (top dose mostly 115 µM), for the others: top-dose activity change, negative = cytotoxicity, usual class: inhibitors | 94,000 compounds, 6.6% hits | AID 1345083; note: % is set by controls: 0 for no effect and ±100 for the full control effect; nearly all actives have a fitted effect of over 60% in size
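qHTS cytotoxicity; HEK 293, 250 cells/well; compound pinned; 48 or 72 hr, 37 degree Celsius, 5% CO2, 95% humidity; CellTiter-Glo, 10 min RT; luminescence (ATP).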
FLuc inh-1 = blocks purified firefly luciferase enzyme activity; purified P. pyralis luciferase, luminescence, biochemical; 76,000 compounds, 2.5% hits; AID 1347043; Potency, µM (top dose mostly 115 µM), usual class: inhibitors; P08659; note: % is set by controls: 0 for no effect and ±100 for the full control effect; nearly all actives have a fitted effect of over 65% in size
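Inhibitors were tested against purified firefly luciferase in a biochemical, low-substrate format (both substrates at 10uM) and luminescence measured with a CCD imager.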
3T3 cytotox = cytotoxic compounds in NIH 3T3 cells | NIH 3T3 viability, CellTiter-Glo ATP luminescence, 48-72 h | Potency, µM (series often up to 96.7 µM), for the others: top-dose activity change, negative = cytotoxicity, most hits filed as inhibitors | 94,000 compounds, 4.3% hits | AID 1345082; note: % is set by controls: 0 for no effect and ±100 for the full control effect; nearly all actives have a fitted effect of over 55% in size
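ATP-dependent luminescence (CellTiter-Glo) served as the viability signal for NIH 3T3 cells treated with compound for 48 or 72 hr at 37 °C.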
NPR1 antag = antagonists of human natriuretic peptide receptor Npr1 | P16066 | HEK293 hNpr1 GloSensor cGMP, ANP-stimulated luminescence | Potency, µM (highest dose often 46.3 µM), without a hit: at the top dose activity change, negative = inhibition, most hits filed as inhibitors | 76,000 compounds, 1.6% hits | AID 1347048; calls by dose curve; note: % is set by controls: 0 for no effect and ±100 for the full control effect; nearly all actives have a fitted effect of over 60% in size
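HEK293 cells stably expressing human Npr1 and cGMP GloSensor pGS-40F, loaded 2 h with 2% GloSensor reagent, given compound 30 min at room temperature. Luminescence read before and 20 min after 0.1 nM hNppA.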
FLuc SDR no ATP = stabilizes firefly luciferase without ATP | shares compounds with FLuc inh-1 | Purified FLuc-C-HiBiT, Nano-Glo HiBiT luminescence, no ATP | Potency, µM (highest dose often 32.7 µM), for the others: top-dose activation (signal gain), hits mostly activators | 1,300 compounds, 7.8% hits; note: nearly all actives have a fitted effect of over 55% in size
FLuc SDR ATP = firefly luciferase binding stabilization, ATP added; shares compounds with FLuc inh-1; purified FLuc-C-HiBiT + ATP, HiBiT complementation luminescence; Potency, µM (titrated, usually from 32.7 µM), without a hit: at the top dose activation (gain of signal), hits mostly activators; 1,300 compounds, 8.7% hits;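 note: signal reports ligand binding via conformational change of the enzyme rather than luciferase catalysis; % of control where 0% means no effect; nearly all actives have a fitted effect of over 55% in size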
FLuc inh-2 = inhibitors of firefly luciferase enzymatic activity. shares compounds with FLuc inh-1. purified FLuc-C-HiBiT enzyme, luciferin luminescence. Potency, µM (doses to about 32.7 µM), inactives show at the highest dose activity change, negative = inhibition, most hits filed as inhibitors. 1,300 compounds, 42% hits; note: % is set by controls: 0 for no effect and ±100 for the full control effect; nearly all actives have a fitted effect of over 70% in size
* hit, by the source's call; [ ] = another dose, or the depositor's remark. Shown are actives, neighbours in structure and some others; about 11% of the full set was active somewhere. Unless noted, calls come from the whole dose curve; as a rule, active = well fitted curve in the direction sought with a large enough effect; inconclusive = small, poorly fitted or top-dose-only effect, or another doubt; inactive = no such curve, though single readings can be large; an effect the other way counts as inactive or inconclusive. Potency is the fitted concentration of half-maximal effect.

Results for COC(=O)c1c(-c2cccs2)csc1NC(=O)c1ccc(C)cc1 ?
FLuc SDR no ATP: 11%; FLuc SDR ATP: 8%; FLuc inh-2: inconclusive

Results for CCNC(=O)NC[C@@H]1C=C(C)[C@H](CC(=O)NCCN(C)C)C[C@H]1C(C)C ?
HEK cytotox: inactive; FLuc inh-1: inactive; 3T3 cytotox: inactive; NPR1 antag: 6%[70.6 µM]

What do the screens show for `O=c1[nH]c(C2CCCN(Cc3ccc(F)cc3)C2)nn1-c1ccccc1` (centres undefined)?
HEK cytotox: -18%; FLuc inh-1: inactive; 3T3 cytotox: -30%; NPR1 antag: -2%

How did Cc1ccc(-c2cccc(COc3cnc4c(ccn4CC(=O)O)c3)c2)c(C)c1 do in these assays?
FLuc SDR no ATP: 14%[49.3 µM]; FLuc SDR ATP: 7%[49.3 µM]; FLuc inh-2: -13%[49.3 µM]

What do the screens show for `CC(C)n1cnnc1CC1CCN(C(=O)Nc2ccc3c(c2)OCCO3)CC1`?
HEK cytotox: inactive; FLuc inh-1: 7.9µM*; 3T3 cytotox: 3%; NPR1 antag: -15%; FLuc SDR no ATP: 26%; FLuc SDR ATP: inconclusive; FLuc inh-2: 9.9µM*

Results for O=C(Nc1ccc(F)cc1)c1cc2cccnn2n1 ?
HEK cytotox: inconclusive; FLuc inh-1: 14µM*; 3T3 cytotox: inconclusive; NPR1 antag: 4%[70.6 µM]; FLuc SDR no ATP: 25%[49.3 µM]; FLuc SDR ATP: 19%[49.3 µM]; FLuc inh-2: inconclusive

What do the screens show for `Cc1ccsc1CN1CCCC12Cc1ccccc1CNC2=O` (centres undefined)?
HEK cytotox: -13%; 3T3 cytotox: -6%

Results for COc1ccccc1NC(=O)Nc1cccc(-c2ccc(N3CCOCC3)nn2)c1 ?
HEK cytotox: inconclusive; FLuc inh-1: 1.4µM*; 3T3 cytotox: inconclusive; NPR1 antag: inconclusive; FLuc SDR no ATP: inconclusive; FLuc SDR ATP: inconclusive; FLuc inh-2: 3.1µM*

How did COc1cccc(-c2ncc3c(n2)OCCN(Cc2ccc(F)cc2F)C3=O)c1 do in these assays?
HEK cytotox: inconclusive; FLuc inh-1: 13µM*; 3T3 cytotox: inconclusive; NPR1 antag: inconclusive; FLuc SDR no ATP: 13%[49.3 µM]; FLuc SDR ATP: 10%[49.3 µM]; FLuc inh-2: inconclusive

What do the screens show for `Cc1cccc(C(=O)NC2CCN(c3cc(-c4ccc(F)cc4)[nH]n3)CC2)c1`?
HEK cytotox: inconclusive; FLuc inh-1: inactive; 3T3 cytotox: 3%; NPR1 antag: -26%

Results for COC1CCOC2(CCN(C(=O)CCCc3ccccc3)CC2)C1 (centres undefined) ?
HEK cytotox: -19%; FLuc inh-1: 6.3µM*; 3T3 cytotox: -5%; NPR1 antag: -10%; FLuc SDR no ATP: 18%; FLuc SDR ATP: inconclusive; FLuc inh-2: inconclusive

Results for O=C(O)c1cccc2c1CCN2C(=O)Nc1ccc(F)cc1 ?
HEK cytotox: 8.9µM*; FLuc inh-1: 0.0079µM*; 3T3 cytotox: inconclusive; NPR1 antag: 0.32µM*; FLuc SDR no ATP: 11µM*; FLuc SDR ATP: 0.0062µM*; FLuc inh-2: 0.0035µM*

What do the screens show for `CC(C)Oc1cccc2c1c(NC(=O)C1CCN(C)C1)nn2Cc1ccccc1` (centres undefined)?
HEK cytotox: inconclusive; FLuc inh-1: inactive; 3T3 cytotox: inconclusive; NPR1 antag: -2%

How did Nc1nc2c(c(N3CC[C@@H](O)C3)n1)CCN(C(=O)[C@H]1CCCO1)CC2 do in these assays?
HEK cytotox: 2%; FLuc inh-1: inactive; 3T3 cytotox: 3%; NPR1 antag: -1%

Results for Cn1c(CN2CCC3(CCNCC3)C2)cc2ccccc21 ?
HEK cytotox: inconclusive; FLuc inh-1: inactive; 3T3 cytotox: inconclusive; NPR1 antag: 2%

What do the screens show for `Cc1ccccc1C(=O)N1CCN(C(=O)c2nc3cccnc3n(Cc3ccccc3)c2=O)CC1`?
HEK cytotox: inactive; 3T3 cytotox: -8%

How did COc1ccc2cc(C3CN(C(=O)CCc4n[nH]c(C)n4)CCO3)ccc2c1 (centres undefined) do in these assays?
HEK cytotox: -24%; FLuc inh-1: 2.5µM*; 3T3 cytotox: inconclusive; NPR1 antag: inconclusive; FLuc SDR no ATP: inconclusive; FLuc SDR ATP: inconclusive; FLuc inh-2: 9.9µM*

How did O=C(NC[C@H]1Cn2cc(-c3ccc4c(c3)OCCCO4)nc2CO1)c1ccc2c(c1)OCO2 do in these assays?
HEK cytotox: inconclusive; FLuc inh-1: 10µM*; 3T3 cytotox: -25%; NPR1 antag: -17%; FLuc SDR no ATP: inconclusive; FLuc SDR ATP: inconclusive; FLuc inh-2: inconclusive

Results for O=C(Nc1ccc2c(c1)OCCO2)N1CCC(Cc2nc(-c3ccncc3)n[nH]2)C1 (centres undefined) ?
HEK cytotox: -12%; FLuc inh-1: inactive; 3T3 cytotox: -29%; NPR1 antag: -2%

Results for Cc1noc(-c2cccn3c(CNC(=O)c4ccc(C(C)(C)C)cc4)nnc23)n1 ?
HEK cytotox: inconclusive; FLuc inh-1: 7.9µM*; 3T3 cytotox: -30%; NPR1 antag: -21%; FLuc SDR no ATP: inconclusive; FLuc SDR ATP: inconclusive; FLuc inh-2: 9.9µM*

Results for Cn1ncc2c(C(=O)NCc3ccccc3F)cc(-c3ccc(C(F)(F)F)cc3)nc21 ?
HEK cytotox: inconclusive; 3T3 cytotox: -35%

Results for COc1cc(OC)cc(C(=O)Nc2ccc(-c3nc4ccccc4s3)cc2C)c1 ?
FLuc SDR no ATP: 13%; FLuc SDR ATP: 11%; FLuc inh-2: 3%

What do the screens show for `Cc1ccc(NC(=O)NC2CCN(C(=O)N3CC4CC(C3)[C@H]3CCCC(=O)N3C4)CC2)cc1C` (some centres undefined)?
HEK cytotox: -27%; FLuc inh-1: inactive; 3T3 cytotox: -27%; NPR1 antag: 4%

What do the screens show for `CC(C)c1ccc(NC(=O)C2CCN(C(=O)c3ncn4c3COC(c3ccccc3)C4)CC2)cc1` (centres undefined)?
HEK cytotox: 6%; FLuc inh-1: 2.5µM*; 3T3 cytotox: inactive; NPR1 antag: -23%; FLuc SDR no ATP: 13%; FLuc SDR ATP: inconclusive; FLuc inh-2: 3.5µM*

Results for COc1cccc(N2CCN(C(=O)C3CCN(c4cnc5nccnc5c4)CC3)CC2)c1 ?
HEK cytotox: inconclusive; FLuc inh-1: inactive; 3T3 cytotox: inconclusive; NPR1 antag: -23%

How did Cc1cnc(C(=O)NC2C[C@H]3CC[C@@H](C2)N3C(=O)c2ccc(C)c(C)c2)cn1 (some centres undefined) do in these assays?
HEK cytotox: -17%; FLuc inh-1: inactive; 3T3 cytotox: -22%; NPR1 antag: 5%

High-throughput results from PubChem.
